BCLXL inh: Bcl-xL (human) inhibition; GST-Bcl-xL / FITC-Bim BH3 peptide fluorescence polarization; Q07817; hit rate 0.7% among 320,000; inhibition, % at 10.9 µM;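 active = inhibition above the mean of all tested compounds plus 3 SD, cutoff set per campaign, cut at about 30% in these data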;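 note: 0% = DMSO wells and 100% = unlabeled Bim-BH3 peptide competitor; inhibitors lower millipolarization by displacing the labeled peptide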
MEX-5 binding: C. elegans MEX-5 TCR-2 RNA binding activity; Q9XUB2; MEX-5/FITC-TCR2 RNA binding, fluorescence polarization; stronger effect = lower value; activity score (negative = inhibition of binding), % at 10 µM; hit rate 0.38% among 300,000; AID 1832;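 active = inhibition past about -25% in most replicates, and total fluorescence under double the plate's negative control median, limit read from the data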;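 note: 0% = DMSO and -100% = 5 µM competing unlabeled TCR2 RNA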
GLD-1 TGE inh: GLD-1-TGE RNA interaction inhibition (C. elegans). Q17339. hit rate 0.44% among 320,000. AID 2280. purified GLD-1 + fluorescein TGE RNA, fluorescence polarization. inhibition, % at 5.96 µM;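 active = percent inhibition above a per-plate cutoff, the plate mean of test compounds plus 3 SD, cut at about 30% in these data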;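 note: 0% = DMSO wells with GLD-1 and probe and 100% = wells lacking GLD-1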
Target sequence (Q17339 whole entry, looked up): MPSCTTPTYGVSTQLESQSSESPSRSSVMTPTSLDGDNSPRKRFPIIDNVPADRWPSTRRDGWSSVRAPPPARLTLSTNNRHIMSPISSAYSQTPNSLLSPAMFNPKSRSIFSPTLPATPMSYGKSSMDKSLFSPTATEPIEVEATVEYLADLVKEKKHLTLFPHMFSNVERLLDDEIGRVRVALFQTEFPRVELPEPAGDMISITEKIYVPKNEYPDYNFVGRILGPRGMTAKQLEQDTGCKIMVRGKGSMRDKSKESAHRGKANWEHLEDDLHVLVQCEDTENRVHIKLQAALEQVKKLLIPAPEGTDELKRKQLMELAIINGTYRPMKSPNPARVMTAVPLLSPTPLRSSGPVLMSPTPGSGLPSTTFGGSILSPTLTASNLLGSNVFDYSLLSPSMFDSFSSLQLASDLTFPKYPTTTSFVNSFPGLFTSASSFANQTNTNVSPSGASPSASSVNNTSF
EBV gp42 inh: blocks Epstein-Barr virus glycoprotein 42 binding; Q1HVG2; Fluorescence polarization binding assay, mP read-out; inhibition, % (tested at 21.74 µM); hit rate 0.42% among 220,000; AID 1085; in the data active = inhibition above about 50%
eLon inh: inhibits E. coli Lon protease; hit rate 0.42% among 360,000; P0A9M0; purified E. coli Lon protease, fluorescence polarization; inhibition, % at 7.94 µM; in the data active = inhibition above about 13%, passing the limit was not always enough;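 note: 0% = enzyme with probe and DMSO and 100% = no enzyme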
* = called active by the depositor; ? = inconclusive; / = no result given. In the library only some 1.3% were active in any assay of this set; here they are far more common.

SMILES	BCLXL inh	MEX-5 binding	GLD-1 TGE inh	EBV gp42 inh	eLon inh
N#Cc1ccccc1NC(=O)CSc1nnc(-c2ccncc2)o1	5	1	-1	2	11
O=C(CN1CCSC1=O)Nc1ccc(N2CCOCC2)cc1	/	/	/	/	2
Clc1ccc(SCc2cn3ccccc3n2)cc1	2	2	1	-19	0
O=C(COC(=O)CCc1nc2ccccc2c(=O)[nH]1)Nc1ccccc1	/	/	4	/	-5
CCN(CC)CCCC(C)Nc1c2ccc(Cl)cc2nc2ccc(OC)cc12 (stereo unspecified)	/	/	/	118*	/
CC1(C)Cc2c(c(-c3ccccc3)[nH]c(=O)c2C#N)CS1	5	2	-4	-1	-9
COc1cccc(OC)c1C(=O)Nc1sc2c(c1C(N)=O)CCN(Cc1ccccc1)C2	0	-7	3	/	-20
COc1cc2sc3cc(NCC[C@@H]4CCCN4C)ccc3c(=O)c2cc1OC	/	/	-3	/	-1
O=C(O)c1cccc2c1C(=O)c1ccccc1C2=O	6	1	6	-4	-11
Cc1cc(NS(=O)(=O)c2ccc(Nc3nc(-c4sc(N)nc4C)cs3)cc2)no1	9	-29*	11	-8	-4
CC1=C/C(=C\C=C(C#N)C#N)N(C)c2ccccc21	35*	3	-182	-29	-68
CC1(C)CC(NC(=S)Nc2ccc(S(N)(=O)=O)cc2)CC(C)(C)N1	0	1	-7	-16	4
COc1ccc(NC(=O)C2Cc3ccccc3CN2C(=O)c2ccccc2)cn1 (stereo unspecified)	81*	-38*	55*	64*	16
CCN(CC(=O)NCc1ccc(F)cc1)CC(=O)Nc1cc(S(=O)(=O)N(C)C)ccc1C	-10	/	-1	/	-3
O=C1C(Nc2cccc(O)c2)=C(N2CCCCC2)C(=O)c2ccccc21	57*	-14	71*	-28	29
Cc1nnc(NC(=O)c2cc(-c3ccco3)nc3ccccc23)s1	26	-2	-4	/	-11
CC(=O)N=Cc1c(C)c(C#N)c(=O)n(C)c1O	21	-3	5	-4	4
Cc1nc2ccccc2c(=O)n1CCCN1CCOCC1	0	-1	-1	-6	3
COCCOC(=O)C1=C(C)NC(=O)NC1c1c(Cl)nc2c(C)cccn2c1=O (stereo unspecified)	32*	-3	8	9	/
COc1ccc(-c2cn[nH]c2-c2ccc(OCC(=O)NN)cc2O)cc1OC	3	-46*	-3	/	2
CCSc1nc(N2CCOCC2)c2c(c1C#N)CC(C)(C)N(C)C2	8	0	-1	-2	-15
COc1ccc(S(=O)(=O)NC2CC2)cc1-n1cnnn1	4	2	-2	-15	-5
CC(C)C1OC2(C)OC(=N)C1(C#N)C(C#N)(C#N)C2c1ccccc1 (stereo unspecified)	80*	-6	79*	31	26
COCCn1c(=NC(=O)C2COc3ccccc3O2)sc2cc(S(N)(=O)=O)ccc21 (stereo unspecified)	-5	-3	7	-9	-6
Nc1c(C(=O)Nc2cccc(Cl)c2Cl)sc2nc(-c3cccnc3)ccc12	0	-7	-17	2	-2
SMILES	BCLXL inh	MEX-5 binding	GLD-1 TGE inh	EBV gp42 inh	eLon inh
COc1ccc(CNC(=O)COC(=O)c2ccc(Br)cc2)cc1	33*	1	0	-11	-6
Cc1ccccc1CNC1CCCCC1	-3	2	0	-11	-10
CC(C)(C)c1ccc(C(=O)C2CCCN(C(=O)CCn3cncn3)C2)cc1 (stereo unspecified)	6	0	2	/	-13
O=C(OCC(=O)N1CCN(C(=O)c2ccco2)CC1)c1cccc(F)c1	5	/	-2	/	-8
CCC[n+]1c2ccccc2cc2ccccc21	37*	-19	29	/	7
COc1ccc(-c2csc(NC(=O)CSc3nc(C)cs3)n2)cc1	5	1	3	-2	2
Cn1cc(/C=C/c2cc[n+](C)cc2)c2cc(F)ccc21	28	?	77*	/	-318
CC1C(=O)Nc2ccc(S(=O)(=O)N3CCN(c4cccc(C(F)(F)F)c4)CC3)cc2NC1=O (stereo unspecified)	-1	-1	-1	/	2
O=S(=O)([N-]c1nc2ccccc2nc1-[n+]1ccccc1)c1ccccc1	0	1	0	-18	12
Cc1ccc(NC(=O)c2ccc(OC(=O)COc3cccc(Cl)c3)cc2)cc1	2	0	0	-13	-11
O=C(CN(Cc1ccco1)C(=O)c1ccccc1)Nc1ccc(Cl)c(Cl)c1	4	1	2	-19	-5
O=C(CCS(=O)(=O)c1ccccc1)Nc1ccc(-c2nc3ccccc3s2)c(O)c1	36*	1	2	-7	-5
CCCC1c2ccc(C)n2CCN1C(=O)Nc1ccc(F)cc1 (stereo unspecified)	46*	-3	15	7	0
COc1ccccc1/C=C/C=C1\Oc2c(ccc(O)c2CN2CCN(CCO)CC2)C1=O	40*	?	-24	-103	-157
COc1ccccc1CCNC(=O)CNC(=O)Cc1cccc2ccccc12	-2	-1	0	/	-9
CCOC(=O)N1CCN(c2nc3ccccc3nc2C(C#N)S(=O)(=O)c2ccc(C)cc2)CC1 (stereo unspecified)	15	-35*	7	5	3
O=C(CNS(=O)(=O)c1ccccc1)OCc1cccc([N+](=O)[O-])c1	38*	2	5	-7	-3
CCOc1ccc(C2CC(c3c(O)c4ccccc4oc3=O)=NN2c2ccccc2)cc1OC (stereo unspecified)	-44	?	-8	141*	-6
O=C(N=Nc1c(O)[nH]c2ccccc12)Nc1ccccc1	/	/	/	/	-7
CC(CN1C(C)CCCC1C)OC(=O)c1cccc(Br)c1 (stereo unspecified)	9	0	3	/	-1
COc1ccccc1N1C(=O)S/C(=C\c2ccc(C)s2)C1=O	-21	-32*	-36	/	-32
CC(=O)Oc1ccc(C(=O)[C@H]2[C@H]3C(=O)N(c4ccc(C)cc4)C(=O)[C@H]3[C@@H]3C=CC=NN32)cc1	29	8	38*	-12	-2
O=C1c2ccccc2C(=O)N1c1ccc(Cl)cc1	2	-4	-1	-12	/
CC(=O)c1c(C)c(C)c2n1CCn1c(C)ccc1-2	36*	-8	18	0	10
COc1cc(/C=C2\S/C(=N/S(=O)(=O)c3ccccc3)NC2=O)c([N+](=O)[O-])cc1OC	37*	-5	17	4	5
